Values without a mark were called inactive. For some assays here: Results with a measured potency or affinity are listed apart. Calls of active or inactive are those of the source. Unless noted, no rule for the calls is given here.
How the values were obtained:
[1] = antimalarial activity against Dd2 strain (AID 2302;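 active = growth inhibition above 50% at the single 2 µM test dose, taken to imply half-maximal potency below 2 µM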;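 also: 0% = DMSO untreated growth and 100% = chloroquine plus artemisinin killed control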); settings: P. falciparum Dd2 in RBCs, LDH growth readout, 72 h; at 2 µM; active compounds read high
[2] = HepG2 cytotoxicity, primary screen, cytotoxicity control for P. falciparum antimalarial project, cell-based, ATP luminescence (AID 2303;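 active = inhibition above 50%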;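 also: 0% = DMSO wells and 100% = digitonin-killed cells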); settings: HepG2 viability, 24-48 h, at 10 µM, active compounds read high
[3] = molecular target: L-lactate dehydrogenase (Plasmodium falciparum (isolate CDC / Honduras)) (UniProt Q27743); assay: PfLDH activity inhibition – cell lysate, 3D7 strain, counter-screen for P. falciparum growth inhibition project (AID 2304);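 also: 0% = vehicle and 100% = reference inhibitor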; settings: P. falciparum 3D7 crude extract, LDH APAD/NBT absorbance; at 2 µM; active compounds read high
Chain of L-lactate dehydrogenase (Plasmodium falciparum (isolate CDC / Honduras)) (Q27743 whole entry, looked up): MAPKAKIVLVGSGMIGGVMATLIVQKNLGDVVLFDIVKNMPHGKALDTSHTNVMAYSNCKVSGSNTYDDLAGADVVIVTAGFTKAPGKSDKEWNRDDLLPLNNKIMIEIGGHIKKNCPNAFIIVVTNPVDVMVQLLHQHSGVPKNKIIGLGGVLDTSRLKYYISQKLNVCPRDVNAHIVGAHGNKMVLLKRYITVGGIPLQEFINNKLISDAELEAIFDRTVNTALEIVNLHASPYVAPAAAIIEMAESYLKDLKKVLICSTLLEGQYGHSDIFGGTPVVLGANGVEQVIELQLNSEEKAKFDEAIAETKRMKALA

[4] = inhibition of 3D7 malaria parasite growth – strain 3D7 (AID 2306);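 also: 0% = DMSO wells and 100% = chloroquine plus artemisinin control wells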; settings: P. falciparum 3D7 erythrocytic growth, LDH absorbance, 72 h; at 2 µM; active compounds read high
[5] = molecular target: Calcium-dependent protein kinase 1 (Plasmodium falciparum (isolate 3D7)) (UniProt P62344); assay: PfCDPK1 kinase inhibitors, biochemical, TCAMS library (AID 1159585; cut-off not given, nearly all actives have IC50 up to about 0.98 µM;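 also: inhibitors leave more ATP so luminescence rises with inhibition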); settings: recombinant PfCDPK1, Kinase-Glo ATP depletion luminescence
Chain of Calcium-dependent protein kinase 1 (Plasmodium falciparum (isolate 3D7)) (P62344 whole entry, looked up): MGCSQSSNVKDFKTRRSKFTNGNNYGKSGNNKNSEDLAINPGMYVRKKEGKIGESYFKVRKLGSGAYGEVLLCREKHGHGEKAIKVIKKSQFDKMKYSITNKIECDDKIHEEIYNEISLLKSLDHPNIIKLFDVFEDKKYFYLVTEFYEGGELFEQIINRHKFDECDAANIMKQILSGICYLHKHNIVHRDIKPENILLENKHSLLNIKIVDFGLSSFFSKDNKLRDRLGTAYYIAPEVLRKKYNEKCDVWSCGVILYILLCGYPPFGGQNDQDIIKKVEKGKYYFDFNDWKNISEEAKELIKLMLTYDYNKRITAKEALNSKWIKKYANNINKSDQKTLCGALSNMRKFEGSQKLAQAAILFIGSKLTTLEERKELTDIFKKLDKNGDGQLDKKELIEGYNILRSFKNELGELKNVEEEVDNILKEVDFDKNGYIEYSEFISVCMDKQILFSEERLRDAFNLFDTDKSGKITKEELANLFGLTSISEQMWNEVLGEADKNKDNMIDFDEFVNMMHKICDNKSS

[6] = molecular target: Plasmodium falciparum protein kinase 6 (PK6, PF3D7_1337100) (UniProt Q8IDW1); assay: PfPK6 kinase inhibitors, biochemical, TCAMS library (AID 1159586); settings: recombinant PfPK6, Kinase-Glo ATP depletion luminescence
Chain of Plasmodium falciparum protein kinase 6 (PK6, PF3D7_1337100) (Q8IDW1 1-305): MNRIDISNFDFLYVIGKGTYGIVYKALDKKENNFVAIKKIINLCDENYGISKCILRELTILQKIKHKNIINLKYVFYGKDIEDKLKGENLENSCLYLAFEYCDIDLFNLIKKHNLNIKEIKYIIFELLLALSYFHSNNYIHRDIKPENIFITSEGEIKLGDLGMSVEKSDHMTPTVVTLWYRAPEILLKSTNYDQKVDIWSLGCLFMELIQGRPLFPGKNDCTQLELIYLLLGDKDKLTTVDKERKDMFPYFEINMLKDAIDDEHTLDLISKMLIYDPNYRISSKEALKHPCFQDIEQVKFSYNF

[7] = molecular target: Protein kinase 7 (PK7), Plasmodium falciparum 3D7 (PF3D7_0213400) (UniProt Q7YTF7); assay: inhibition of Plasmodium PK7 catalytic activity – biochemical, TCAMS antimalarial set, Kinase-Glo luminescence (AID 1159587); settings: recombinant PfPK7, Kinase-Glo ATP depletion luminescence
Chain of Protein kinase 7 (PK7), Plasmodium falciparum 3D7 (PF3D7_0213400) (Q7YTF7 1-343): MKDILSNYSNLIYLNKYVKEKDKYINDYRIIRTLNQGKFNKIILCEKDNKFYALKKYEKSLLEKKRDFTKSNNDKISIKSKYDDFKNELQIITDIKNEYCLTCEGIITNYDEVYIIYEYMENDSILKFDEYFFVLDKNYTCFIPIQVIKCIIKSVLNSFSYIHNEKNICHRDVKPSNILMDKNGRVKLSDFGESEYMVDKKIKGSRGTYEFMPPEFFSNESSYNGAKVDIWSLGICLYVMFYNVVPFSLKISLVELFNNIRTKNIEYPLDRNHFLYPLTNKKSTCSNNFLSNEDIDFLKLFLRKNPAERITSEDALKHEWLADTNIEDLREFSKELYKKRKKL

[8] = molecular target: Calcium-dependent protein kinase 4 (Plasmodium falciparum (isolate 3D7)) (UniProt Q8IBS5); assay: PfCDPK4 kinase inhibitors, biochemical, TCAMS library (AID 1159588; cut-off not given, nearly all actives have IC50 up to about 0.91 µM); settings: recombinant PfCDPK4, Kinase-Glo ATP depletion luminescence
Chain of Calcium-dependent protein kinase 4 (Plasmodium falciparum (isolate 3D7)) (Q8IBS5 whole entry, looked up): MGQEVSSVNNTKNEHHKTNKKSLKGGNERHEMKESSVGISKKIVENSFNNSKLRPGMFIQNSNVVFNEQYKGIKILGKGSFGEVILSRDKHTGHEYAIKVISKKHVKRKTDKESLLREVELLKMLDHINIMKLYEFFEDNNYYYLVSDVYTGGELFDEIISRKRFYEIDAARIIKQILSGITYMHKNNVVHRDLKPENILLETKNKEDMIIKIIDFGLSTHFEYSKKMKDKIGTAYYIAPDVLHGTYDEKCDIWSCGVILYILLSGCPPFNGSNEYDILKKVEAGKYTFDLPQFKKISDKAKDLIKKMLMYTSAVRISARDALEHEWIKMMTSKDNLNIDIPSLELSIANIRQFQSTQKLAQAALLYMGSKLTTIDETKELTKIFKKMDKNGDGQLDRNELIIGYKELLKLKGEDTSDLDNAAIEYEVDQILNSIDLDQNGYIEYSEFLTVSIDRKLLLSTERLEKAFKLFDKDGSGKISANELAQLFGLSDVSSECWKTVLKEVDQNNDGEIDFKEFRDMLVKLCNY

SMILES | growth inhibition [1] | inhibition [2] | inhibition [3] [%] | growth inhibition [4] | outcome [5] | outcome [6] | outcome [7] | outcome [8]
Cc1nc(-c2nc(NCc3ccc4c(c3)OCO4)ncc2-c2ccsc2)sc1C | 77% (active) | 7% | -6 | 97% (active) | inactive | inactive | inactive | inactive
COc1cccc(C(=O)Nc2ccc(Nc3nc(C)cc(N(C)C)n3)cc2)c1 | 33% | 1% | -2 | 92% (active) | inactive | inactive | inactive | inactive
COc1ccc2nccc([C@@H](O)CN3CCC(NC(=O)Cc4cc5ccccc5s4)CC3)c2c1 | 42% | 16% | 7 | 92% (active) | inactive | inactive | inactive | inactive
COc1ccc(C(C(=O)NC2CCN(C[C@H](O)c3ccnc4ccc(OC)cc34)CC2)N2CCc3ccccc3C2)cc1 (stereo not given in full) | 30% | 19% | -3 | 96% (active) | inactive | inactive | inactive | inactive
COc1ccc2nccc([C@H](O)CN3CCC(NCc4ccc5c(c4C)OCCO5)CC3)c2n1 | 6% | 26% | 4 | 94% (active) | inactive | inactive | inactive | inactive
COc1ccc2ncc(Cl)c(CCN3C[C@H](CNCc4ccc5c(n4)NC(=O)CS5)[C@H](O)C3)c2n1 | 16% | 2% | 3 | 94% (active) | inactive | inactive | inactive | inactive
O=[N+]([O-])c1cccc(C=NNc2nc(Nc3ccccc3)nc(Nc3ccccc3)n2)c1 | 55% (active) | 10% | 3 | 99% (active) | inactive | inactive | inactive | inactive
COc1cccc(C(=O)N2CCN(Cc3cccc(NC(=O)c4cccs4)c3)CC2)c1 | 95% (active) | 6% | -2 | 95% (active) | inactive | inactive | inactive | inactive
CCCC1N=C(N)N=C(N)N1c1cccc(C(F)(F)F)c1 (stereo not given) | 7% | 22% | 5 | 95% (active) | inactive | inactive | inactive | inactive
O=C(NCCc1ccccc1)N(Cc1cccc(-c2ccc(CNCc3ccc4c(c3)OCO4)cc2)c1)C1CCN(Cc2ccccc2)CC1 | 70% (active) | 11% | -2 | 94% (active) | inactive | inactive | inactive | inactive
COc1ccc(CNCC2CCC(CNCCc3ccccc3)CC2)cc1Cl (stereo not given) | 29% | 23% | -2 | 100% (active) | inactive | inactive | inactive | inactive
c1ccc(Oc2ccc(Nc3ccnc4cc(-c5csc(CN6CCCCC6)n5)ccc34)cc2)nc1 | 95% (active) | 22% | -7 | 100% (active) | inactive | inactive | inactive | inactive
CC1Cc2ccccc2N1CC(=O)Nc1cc(C(F)(F)F)ccc1-n1cncn1 (stereo not given) | 97% (active) | 17% | 1 | 97% (active) | inactive | inactive | inactive | inactive
O=C(Nc1ccc(OC2CCN(Cc3ccsc3)C2)c(Cl)c1)c1cccs1 (stereo not given) | 87% (active) | -1% | -5 | 91% (active) | inactive | inactive | inactive | inactive
Cc1ccc(-c2nnc(Nc3ccc(CC(N)=O)cc3)c3ccccc23)cc1S(=O)(=O)NCC1CCCO1 (stereo not given) | 64% (active) | -6% | 6 | 83% (active) | inactive | inactive | inactive | inactive
CC(=O)Nc1ccc(C(=O)Nc2ccc(-c3cccc(-c4nc5ccccc5[nH]4)c3)cc2)cn1 | 84% (active) | 34% | 2 | 99% (active) | inactive | inactive | inactive | inactive
CCOc1cc(CC)ccc1C1CCN(CCCCNC(=O)c2ccc(NC(=O)c3ccc(C#N)cc3)cc2)CC1 | 50% (active) | 55% (active) | -1 | 91% (active) | inactive | inactive | inactive | inactive
COc1ccc(Cl)cc1-c1nc(C(=O)NCCN2CCCCC2)c(C(C)C)s1 | 37% | 14% | -3 | 100% (active) | inactive | inactive | inactive | inactive
O=C(Nc1ccc(C(=O)N(Cc2ccc3c(c2)OCO3)C2CCCC2)cc1)c1cccs1 | 95% (active) | 14% | 4 | 97% (active) | inactive | inactive | inactive | inactive
CC(O)C1CCCCN1C(=O)c1cccc(-c2cccc(-c3nc4ccc(F)cc4[nH]3)c2)c1 (stereo not given) | 99% (active) | 42% | -2 | 101% (active) | inactive | inactive | inactive | inactive

SMILES | growth inhibition [1] | inhibition [2] | inhibition [3] [%] | growth inhibition [4] | outcome [5] | outcome [6] | outcome [7] | outcome [8]
Cn1ccc(-c2cccc(Nc3ccnc4cc(-c5nccs5)ccc34)c2)n1 | 94% (active) | 39% | -1 | 101% (active) | inactive | inactive | inactive | inactive
Oc1ccccc1CCNC1CCc2ccccc2C1 (stereo not given) | 95% (active) | -4% | 4 | 96% (active) | inactive | inactive | inactive | inactive
CCC(=O)c1cc(C(=O)NCCc2cccc(OC)c2)ccc1OC | 12% | -7% | -2 | 83% (active) | inactive | inactive | inactive | inactive
COc1cc(Nc2nccc(N3CCC(NC(=O)Nc4cccc(C(C)=O)c4)C3)n2)cc(OC)c1OC (stereo not given) | 34% | 8% | -3 | 91% (active) | inactive | inactive | inactive | inactive
CCn1ccc2c(N3CCCC3=O)cc(C(=O)N[C@@H](Cc3ccccc3)[C@H](O)CNC3CCCCC3)cc21 | 98% (active) | 12% | 2 | 99% (active) | inactive | inactive | inactive | inactive
Cc1[nH]nc2cc(Nc3ccnc(Nc4cccc(CN5CCOCC5)c4)n3)ccc12 | -10% | 33% | -8 | 83% (active) | inactive | inactive | inactive | inactive
COCCN1CCC(NCC(C)(C)c2nc(-c3ccc(Cl)c(O)c3)c(-c3ccncc3)[nH]2)CC1 | 47% | -8% | -2 | 102% (active) | inactive | inactive | inactive | inactive
O=C(Nc1ccccc1)N(Cc1ccc(-c2cccc(CNC3CCCC3)c2)cc1)C1CCN(Cc2ccccc2)CC1 | 67% (active) | 43% | 1 | 101% (active) | inactive | inactive | inactive | inactive
CS(=O)(=O)CCNCc1ccc(-c2ccc3c(Nc4ccc(Oc5ccccn5)cc4)ccnc3c2)o1 | 99% (active) | 0% | -7 | 100% (active) | inactive | inactive | inactive | inactive
NC(N)=NC(=O)Nc1cc(Cl)c(Br)c(Cl)c1 | 101% (active) | 6% | 4 | 101% (active) | inactive | inactive | inactive | inactive
c1ccc(COc2ccc(Nc3ncnc4ccc(-c5ccc(CN6CCSCC6)o5)cc34)cc2)cc1 | 4% | 4% | 4 | 94% (active) | inactive | inactive | inactive | inactive
CCN(CCNC(=O)C1CCN(c2cc(-c3cccc(C)c3)ncn2)CC1)Cc1ccccc1 | 72% (active) | 24% | 2 | 83% (active) | inactive | inactive | inactive | inactive
CCN1CCN(c2cc(C)c3cc(NC(=O)c4cncc(Br)c4)ccc3n2)CC1 | 63% (active) | 3% | 3 | 97% (active) | inactive | inactive | inactive | inactive
Cc1ccc(O)cc1Nc1ccnc2cc(-c3ccccc3)ccc12 | 99% (active) | 45% | -2 | 100% (active) | inactive | inactive | inactive | inactive
COc1ccc2c(NN=Cc3cccc(Cl)c3)ccnc2c1 | 94% (active) | 32% | -3 | 101% (active) | inactive | inactive | inactive | inactive
CN(CCN)Cc1cccc(-c2cccc(-c3nc4ccc(C(F)(F)F)cc4[nH]3)c2)c1 | 98% (active) | 22% | 0 | 99% (active) | inactive | inactive | inactive | inactive
O=C1Nc2cccc3c2C1(CCCCN1CCC(c2c[nH]c4cc(C(F)(F)F)ccc24)CC1)CCC3 (stereo not given) | 79% (active) | 99% (active) | 3 | 99% (active) | inactive | inactive | inactive | inactive
CCc1cn2c3c(cc(C(=O)N[C@@H](Cc4ccccc4)[C@H](O)CNC4CCC4)cc13)N(C)S(=O)(=O)CC2 | 98% (active) | -4% | -3 | 98% (active) | inactive | inactive | inactive | inactive
CN(C)CCOc1ccc(/C(=C(/CCCn2ccnc2)c2ccccc2)c2ccc(O)cc2)cc1 | 99% (active) | 13% | 3 | 101% (active) | inactive | inactive | inactive | inactive
Fc1ccc2nc(-c3cccc(-c4cccc(CNCCN5CCNCC5)c4)c3)[nH]c2c1 | 4% | 18% | -9 | 94% (active) | inactive | inactive | inactive | inactive
